14 molecules from PubChem BioAssay (NCATS) can be followed below.

Activity calls are given as the source filed them. Calls come from the whole dose curve.

This test in a line: qHTS drug screen for cell cycle checkpoint inhibitors in PARPi-resistant BRCA-mutant ovarian cancer cell lines. (AID 1963452). As to conditions: PEO1/OlaR viability, CellTiter-Glo luminescence, 96 h; for Z-AUC: stronger effect = lower value. The source says:
Women's Malignancies Branch, Center for Cancer Research (CCR),
National Cancer Institute (NCI), National Institutes of Health (NIH), Bethesda, MD
Poly (ADP-ribose) polymerase inhibitors (PARPis) have changed the treatment paradigm in breast cancer gene (BRCA) - mutant high-grade serous ovarian carcinoma (HGSC). However, most patients eventually develop resistance to PARPis, highlighting an unmet need for improved therapeutic strategies. Using high-throughput drug screens, we identified ataxia telangiectasia and rad3-related protein/checkpoint kinase 1 (CHK1) pathway inhibitors as cytotoxic and further validated the activity of the CHK1 inhibitor (CHK1i) prexasertib in PARPi-sensitive and -resistant BRCA-mutant HGSC cells and xenograft mouse models. CHK1i monotherapy induced DNA damage, apoptosis, and tumor size reduction. We then conducted a phase 2 study (NCT02203513) of prexasertib in patients with BRCA-mutant HGSC. The treatment was well tolerated but yielded an objective response rate of 6% (1 of 17; one partial response) in patients with previous PARPi treatment. […] BRCA reversion mutation in previously PARPi-treated BRCA-mutant patients was not associated with resistance to CHK1i.
Among others, 1082 oncology drugs, both approved and investigational, were prioritized based on their status in clinical trial development. […] Drugs with average Z-AUC values less than -1.0 in all three cell lines were classified as "hits" resulting in 151 oncology drug hits. The screen also confirmed cross-resistance between olaparib and other PARPis (rucaparib, niraparib, and talazoparib) in PARPi-resistant PEO1/OlaR and PEO4.
[1] G. L. Lin, K. M. Wilson, M. Ceribelli, B. Z. Stanton, P. J. Woo, S. Kreimer, E. Y. Qin, X. Zhang, J. Lennon, S. Nagaraja, P. J. Morris, M. Quezada, S. M. Gillespie, D. Y. Duveau, A. M. Michalowski, P. Shinn, R. Guha, M. Ferrer, C. Klumpp-Thomas, S. Michael, C. McKnight, P. Minhas, Z. Itkin, E. H. Raabe, L. Chen, R. Ghanem, A. C. Geraghty, L. Ni, K. I. Andreasson, N. A. Vitanza, K. E.Warren, C. J. Thomas, M. Monje, Therapeutic strategies for diffuse midline glioma from high-throughput combination drug screening. Sci. Transl. Med. 11, (2019).
[2] T. M. Yamamoto, A. McMellen, Z. L. Watson, J. Aguilera, R. Ferguson, E. Nurmemmedov, T. Thakar, G. L. Moldovan, H. Kim, D. M. Cittelly, A. M. Joglar, E. P. Brennecke, H. Wilson, K. Behbakht, M. J. Sikora, B. G. Bitler, Activation of Wnt signaling promotes olaparib resistant ovarian cancer. Mol. Carcinog. 58, 1770 - 1782 (2019).
PROTOCOL TABLE (as described by Inglese J, Shamu CE and Guy RK. 2007)
SEQUENCE No. (e.g., 1, 2, 3, etc.); […] (e.g., Cells, Incubation, Reagent, etc.); VALUE; DESCRIPTION.
1; Compounds; 20nL; 1536-well white tissue culture-treated plates.
2; Cells; 5 uL; PEO1, PEO4, and PEO1/OlaR cells at 600 cells per well.
3; Incubation; 96 hr; 37C, 95% humidity, 5% CO2.
4; Reagent; 3 uL; CellTiter-Glo (Promega).
5; Incubation; 15 min; room temperature.
6; Detection; Luminescence, PHERAstar (BMG Labtech) plate reader.
NOTES (numbers refer to Sequence numbers above)
1. MIPE 5.0 compounds were acoustically dispensed by Echo Acoustic Liquid Handler (Beckman Coulter Life Sciences). Each compound was plated at an 11-point concentration range with 1:3 dilution. Bortezomib, a proteasome inhibitor (final concentration, 20 uM), was used as a positive.
2. PEO1, PEO4, and PEO1/OlaR were trypsinized and dispensed in 5 uLof growth medium using a Multidrop Combi dispenser at a density of 600 cells per well to allow compounds to be present during the exponential growth phase.
3. Plates were incubated for 96 hours at standard incubator conditions and covered by a stainless steel gasketed lid to prevent evaporation.
4. Three microliters of CellTiter-Glo (Promega) were added to each well.
5. Plates were incubated at room temperature for 15 min with a stainless-steel lid in place.
6. Luminescence readings were taken using PHERAstar (BMG Labtech). […]
Background: Quantitative high-throughput screening tests each substance at several concentrations.

Where [1] appears, read: measured here: PEO1 parental Z-AUC.
Potency is the fitted concentration of half-maximal effect.

On to `COC(=O)Nc1nc2ccc(C(=O)c3cccs3)cc2[nH]1`, for which the Potency is 69.2 nM (active). For the same molecule, under setting [1], the Z-AUC was -1.94. Where the note is “measured here: PEO4 Z-AUC”, the Z-AUC is -1.92.
Consider `COc1ccccc1N1CCN(CC(O)COc2cccc3ccccc23)CC1` (configuration not stated), for which the Z-AUC was -0.153 (inactive). Besides, the Z-AUC under setting [1] was 0.273. The Z-AUC (measured here: PEO4 Z-AUC) was 0.504.
On to `Nc1nc2c(ncn2COC(CO)CO)c(=O)[nH]1`, for which the Z-AUC is 1.34 (inactive). Also, the Z-AUC under setting [1] was 1.36. For the same molecule, the Z-AUC (measured here: PEO4 Z-AUC) came to 1.37.
For `Cc1cc(C(C)(C)C)c(O)c(C)c1CC1=NCCN1`, in that order: 1.21 (inactive), 0.68 and 0.695.
In the same order, the values of `NC(=O)NO` are 1.41 (inactive), 1.02 and 0.874.
For `Cc1ccccc1N1C(=O)c2cc(S(N)(=O)=O)c(Cl)cc2NC1C` (configuration not stated), in that order: -0.939 (inactive), -0.663 and -0.859.
With `CC(C(=O)O)c1cccc(C(=O)c2ccccc2)c1` (configuration not stated), the Z-AUC is 0.0263 (inactive). Besides, the Z-AUC under setting [1] came to 0.275. Also, the Z-AUC (measured here: PEO4 Z-AUC) worked out at 0.507.
In the same order, the values of `C[C@](N)(Cc1ccc(O)c(O)c1)C(=O)O` are 0.359 (inactive), 1.39 and 1.22.
In the same order, the values of `CCN1CCCC1CNC(=O)c1cc(S(=O)(=O)CC)c(N)cc1OC` (configuration not stated) are 1.05 (inactive), 0.594 and 0.466.
For `Nc1nnc(-c2cccc(Cl)c2Cl)c(N)n1`, in that order: -0.438 (inactive), 0.568 and 0.453.
Take `COc1ccc(CCN(C)CCCC(C#N)(c2ccc(OC)c(OC)c2)C(C)C)cc1OC` (configuration not stated): the Z-AUC is 0.76 (inactive). For the same molecule, the Z-AUC under setting [1] was 0.721. Also, the Z-AUC (measured here: PEO4 Z-AUC) turned out to be 1.08.
In the same order, the values of `COc1cc2c(c(OC)c1OC)-c1ccc(OC)c(=O)cc1[C@@H](NC(C)=O)CC2` are -0.869 (inactive), -1.12 and -1.62.
For `C[C@@H]1CC(=O)NN=C1c1ccc(NN=C(C#N)C#N)cc1`, in that order: 0.769 (inactive), 0.69 and 0.452.
For `NCCc1cnc[nH]1`, in that order: 0.48 (inactive), 0.383 and 0.867.
